The list is not random: actives were taken first. Their share in the collection is about 0.63%.
Platelet DG rel: inhibitors of platelet dense granule secretion, primary screen, cell-based, MLPCN, human platelets | human platelet-rich plasma, SFLLRN dense granule ATP release, luminescence | inhibition, %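 (compounds screened at 7.5 µM in platelet-rich plasma)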 | 300,000 compounds, 0.22% hits;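 active = mean replicate score, as percent of positive control, at or above 50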
NTR1 agonist: agonists of human NTR1, primary screen, imaging, U2OS cells, beta-arrestin-GFP, high content. NTR1-U2OS beta-arrestin-GFP spot imaging, agonist mode. activation, % at 20 µM. 330,000 compounds, 0.17% hits. AID 493036, 2011;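 active = activation at or above 40% of the spot to cytoplasm intensity ratio, with at least 20 cells analyzed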;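 also: 0% = DMSO without peptide and 100% = 100 nM NTR1 peptide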
Target sequence (P30989 whole entry, looked up): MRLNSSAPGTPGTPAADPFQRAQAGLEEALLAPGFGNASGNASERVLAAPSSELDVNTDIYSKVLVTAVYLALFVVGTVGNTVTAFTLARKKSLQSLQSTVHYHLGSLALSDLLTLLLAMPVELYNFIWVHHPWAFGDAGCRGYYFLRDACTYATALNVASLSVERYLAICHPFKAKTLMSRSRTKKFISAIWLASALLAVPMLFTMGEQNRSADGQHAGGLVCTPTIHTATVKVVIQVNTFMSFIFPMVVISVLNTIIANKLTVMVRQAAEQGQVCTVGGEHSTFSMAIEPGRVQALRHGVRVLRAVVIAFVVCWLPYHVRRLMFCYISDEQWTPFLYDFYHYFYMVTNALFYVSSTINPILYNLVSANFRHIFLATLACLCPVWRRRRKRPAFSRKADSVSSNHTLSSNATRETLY
HIF act: HIF pathway transcriptional activators, primary screen, cell-based, U2OS HRE-luciferase, luminescence; U2OS HRE-luciferase reporter; normalized: DMSO 0%, desferrioxamine 100%; activation, % at 7.5 µM (by protocol); 300,000 compounds, 0.32% hits; AID 1910, 2009;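 active = mean activation of at least 10% of the iron chelator positive control signal, with at least half of replicates also reaching 10%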
NTR1 ag confirm: NTR1 agonists, single-dose retest, confirmation, imaging, U2OS cells, beta-arrestin-GFP, single concentration | shares compounds with NTR1 agonist | NTR1-U2OS beta-arrestin-GFP translocation imaging | activation, % at 20 µM | 480 compounds, 38% hits | AID 504550, 2011;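 active = mean activation at 20 µM of at least 40%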;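 also: 0% = DMSO without peptide and 100% = 100 nM NTR1 peptide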
* hit, by the source's call; ? = inconclusive; · = no result shown.

SMILES	Platelet DG rel	NTR1 agonist	HIF act	NTR1 ag confirm
CCc1ccc2c(c1)C1(C(=O)N2)N2CCCC2C(C(=O)c2ccc3ccccc3c2)C12C(=O)Nc1ccccc12 (stereo not given)	2	55*	1	87*
COc1ccc(C(CC(=O)Nc2cc(OC)cc(OC)c2)n2cccc2)cc1 (stereo not given)	-1	6	0	·
COc1cc(C(=O)NCC(=O)OCc2ccccc2Cl)cc(OC)c1OC	-1	2	0	·
COc1cc(/C=C2\C(=O)ON=C2c2ccc(Cl)cc2)ccc1O	-2	49*	0	81*
CCC(=O)NC(c1ccco1)c1cc(Cl)c2cccnc2c1O (stereo not given)	-1	0	2	·
CC(C)(C)C(=O)C1=C(O)C(=O)N(c2ccccc2)C1c1ccccc1 (stereo not given)	-3	0	0	·
COc1cccc(C(=O)Cn2c(=O)n(CCC(=O)NCC3CCCO3)c(=O)c3cc(OC)c(OC)cc32)c1 (stereo not given)	1	3	0	·
CCN(Cc1ccccc1)C(=O)Cn1cc(S(=O)(=O)NC)c(S(=O)(=O)NC)c1	-3	0	-1	·
Cc1cc2oc(C(=O)N(Cc3ccccc3)C3CCS(=O)(=O)C3)c(C)c2cc1C (stereo not given)	-5	14	-1	·
O=c1cc(-c2ccc([N+](=O)[O-])cc2)c2cc3c(cc2[nH]1)OCCO3	0	4	-1	·
O=C1NC2(CCCCC2)C(=O)N1c1ccc(Cl)cc1	16	2	1	·
Cc1ccc(NC(=O)CN(C)C(=O)CCSc2ccc(F)cc2)cc1	·	0	·	·
Cc1ccc(NC(=O)CSc2nc(N)cc(=O)[nH]2)cc1S(=O)(=O)N1CCCCC1	·	2	·	·
CC(=O)Nc1ccc2nc(-c3ccncc3)[nH]c2c1	7	-1	0	·
O=C(NNc1ccccc1[N+](=O)[O-])NC1CCCCC1	4	0	0	·
CCOc1ccccc1/C=N/NC(=O)c1c(C)nc2ccc(Br)cn12	1	0	-1	·
CCCCC(=O)NC(c1ccc([N+](=O)[O-])cc1)c1c(O)ccc2ccccc12 (stereo not given)	-1	27	0	·
O=C(COC(=O)c1ccc2ncsc2c1)NCc1ccc(Cl)cc1	·	3	·	·
COc1cc(/C=N\NC(=O)c2ccc(Cn3nc([N+](=O)[O-])c(Cl)c3C)o2)ccc1O	5	0	0	·
O=Cc1ccc(Sc2nnc(-c3ccccc3)o2)c([N+](=O)[O-])c1	-4	?	0	8
C/C=C/Cn1c(SCc2ccccc2)nc2c1c(=O)[nH]c(=O)n2C	-26	4	0	·
O=C(CSc1cccc[n+]1[O-])Nc1cccc(S(=O)(=O)NC2=NCCCCC2)c1	-5	-1	-1	·
COc1ccc(C(=O)/C=C2/C(=O)Nc3ccccc32)c(OC)c1	7	52*	1	49*
CCc1nnc2n1N=C(c1cccc([N+](=O)[O-])c1)CS2	-3	-1	0	·
CCc1ccc(CN2CCSCC2)cc1	6	0	-11	·
SMILES	Platelet DG rel	NTR1 agonist	HIF act	NTR1 ag confirm
O=C1CCCC2=C1C(c1ccccc1O)C1=C(CCCC1=O)O2	-3	1	0	·
Cc1ccc(-c2csc(-c3c[nH]c4ccccc34)n2)c(C)c1	3	46*	3	4
CCOC(=O)c1c(CSc2ccc(C)cc2)oc2ccc(O)cc12	3	45*	0	6
CC(=O)c1ccc(-c2csc(N3CCC(C(N)=O)CC3)n2)cc1	·	1	·	·
O=C(Nc1ccc([N+](=O)[O-])cc1)Nc1ccc(N2CCOCC2)c2nonc12	4	42*	0	65*
O=C(N/N=C/c1cn(-c2ccccc2)nc1-c1cc2ccccc2o1)c1cccnc1	9	40*	1	62*
Clc1cccc(Cl)c1/C=C/c1nc2ccccc2[nH]1	-5	15	2	·
Cc1ccc(S(=O)(=O)Oc2ccc3c(c2)O/C(=C\c2cccnc2)C3=O)cc1	7	43*	0	33
COc1cc(OC)c2cc(C(=O)N/N=C/c3cccc(OC)c3O)[nH]c2c1	-3	60*	4	73*
COc1ccc(NC(=O)C2(c3ccc(NC(=O)c4ccc(OC(C)=O)cc4)cc3)CCCC2)cc1	1	2	0	·
COc1cccc(/C=C/C(=O)c2cccc([N+](=O)[O-])c2)c1OC	0	59*	1	59*

Screening data from PubChem BioAssay.
